Sampled rows, rich in hits. Any-hit rate of the full collection: about 9%.
ALDH1A1 block = qHTS Assay for Inhibitors of Aldehyde Dehydrogenase 1 (ALDH1A1); Purified ALDH1A1, NADH fluorescence, propionaldehyde substrate; Potency, µM (doses to about 75.3 µM), for inactives: top-dose activity, negative = inhibition, hits mostly inhibitors; 220,000 compounds, 7.3% hits; active = well fitted inhibition curve with a large enough effect, not every such curve was filed as active; inconclusive = small, poorly fitted or top-dose-only effect, or another doubt; inactive = no such curve, though single readings can be large or run the other way;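 also: plate controls were no enzyme wells and a reference inhibitor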
Target sequence (P00352 whole entry, looked up): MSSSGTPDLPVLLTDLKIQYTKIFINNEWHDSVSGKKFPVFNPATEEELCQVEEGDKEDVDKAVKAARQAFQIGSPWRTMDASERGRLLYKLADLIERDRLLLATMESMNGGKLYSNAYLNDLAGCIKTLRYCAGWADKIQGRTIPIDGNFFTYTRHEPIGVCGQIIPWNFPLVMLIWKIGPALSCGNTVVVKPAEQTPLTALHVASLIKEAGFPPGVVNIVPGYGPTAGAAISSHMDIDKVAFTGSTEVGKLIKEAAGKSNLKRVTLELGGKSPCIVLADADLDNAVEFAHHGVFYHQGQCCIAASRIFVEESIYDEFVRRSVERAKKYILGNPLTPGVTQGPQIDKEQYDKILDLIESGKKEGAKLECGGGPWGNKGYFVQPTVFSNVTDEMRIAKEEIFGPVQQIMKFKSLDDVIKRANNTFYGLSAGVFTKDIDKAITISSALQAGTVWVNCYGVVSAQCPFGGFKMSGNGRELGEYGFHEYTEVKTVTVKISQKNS
LMNA splice mod = qHTS Assay for Modulators of Lamin A Splicing; 200,000 compounds, 0.01% hits; HeLa LMNA splicing GFP/RFP minigene ratio, 48 h; Potency, µM (highest dose often 46.1 µM), for the others: at the highest dose ratio change, negative = inhibition, usual class: inhibitors; active = well fitted inhibition curve with a large enough effect in the signal ratio, with a control signal flat, not every such curve was filed as active; inconclusive = small, poorly fitted or top-dose-only effect, or effect the other way, or a change in a side signal; the % refers to the signal ratio; also: % is scaled to controls: 0 for no effect and ±100 for the full control effect
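S3 HeLa cells stably expressing lamin A-EGFP splicing minigene plus DsRed2, 600 cells/well, 48 h compound exposure at 37C. Laser-scanning cytometry; analysed as GFP (500-530 nm)/RFP (575-640 nm) total intensity ratio; 0.5% DMSO vehicle.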
HTT aggregate = qHTS Multiplex Assay to Identify Dual Action Probes in a Cell Model of Huntington: Aggregate Formation (GFP) | 220,000 compounds, 1.1% hits | PC12 HttQ103-GFP aggregates, Acumen cytometry, 40 h | Potency, µM (doses to about 46.1 µM), for the others: at the highest dose activity change, negative = inhibition, actives largely listed as inhibitors; also: % is scaled to controls: 0 for no effect and ±100 for the full control effect; nearly all actives have a fitted effect of over 60% in size
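Using laser scanning cytometry, GFP-positive aggregates were counted after lysis of PC12 cells induced with 100 nM tebufenozide to express HTT exon 1 Q103–GFP. Compounds were tested in titration.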
Luc counter = Counterscreen for Luciferase (Kinase-Glo TM) Inhibition | Potency, µM (doses to about 38.3 µM), inactives show at the highest dose activity change, negative = inhibition, usual class: inhibitors | Kinase-Glo luciferase, ATP luminescence, 8 min | 200,000 compounds, 0.28% hits; also: % is scaled to controls: 0 for no effect and ±100 for the full control effect; nearly all actives have a fitted effect of over 60% in size
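Light output from Kinase-Glo luciferase with luciferin and 10 uM ATP in 50 mM imidazole pH 7.2, KCl, MgCl2, Tween 20, BSA; compound pin-delivered, 8-min ambient incubation, then luminescence read.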
HTT cytoprotect = qHTS Multiplex Assay to Identify Dual Action Probes in a Cell Model of Huntington: Cytoprotection (ATP) | PC12 HTT-Q103 induced, cytoprotection, ATP luminescence, 40 h | Potency, µM (titrated, usually from 56.4 µM), for the others: cytoprotection (ATP increase), actives largely listed as activators | 230,000 compounds, 0.14% hits; also: % of control where 0% means no effect; nearly all actives have a fitted effect of over 45% in size
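Compounds were screened for protection of PC12 cells against cell death after tebufenozide induction (100 nM final) of mutant Huntingtin exon 1 (Q103) fused to GFP.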
HPGD inh = qHTS Assay for Inhibitors of HPGD (15-Hydroxyprostaglandin Dehydrogenase). 15-hydroxyprostaglandin dehydrogenase [NAD(+)] (Homo sapiens), P15428. purified HPGD, NADH fluorescence kinetic, PGE2 substrate. Potency, µM, for inactives: at the highest dose activity change, negative = inhibition, actives largely listed as inhibitors. 150,000 compounds, 4.3% hits. AID 894, 2007; active = well fitted inhibition curve with a large enough effect, not every such curve was filed as active; inconclusive = small, poorly fitted or top-dose-only effect, or another doubt; inactive = no such curve, though single readings can be large or run the other way; also: % is scaled to controls: 0 for no effect and ±100 for the full control effect
Target sequence (P15428 whole entry, looked up): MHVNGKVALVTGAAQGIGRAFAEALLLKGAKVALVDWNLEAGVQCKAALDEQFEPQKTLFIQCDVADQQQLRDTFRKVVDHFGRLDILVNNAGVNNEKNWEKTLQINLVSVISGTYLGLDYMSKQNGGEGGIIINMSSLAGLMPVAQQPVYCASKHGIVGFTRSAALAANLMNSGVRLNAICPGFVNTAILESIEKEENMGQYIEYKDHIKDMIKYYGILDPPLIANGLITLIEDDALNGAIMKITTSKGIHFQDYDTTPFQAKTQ
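NADH formation kinetics: reaction with 30 uM PGE2 and 1 mM NAD+ (final), 20 nM enzyme, Tris-HCl pH 8 with Tween 20, after 15 min compound preincubation at room temperature. Fluorescence change, last versus first of five reads.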
An asterisk follows results filed as active; u = inconclusive; x = no result shown; ! = repeats disagree; [ ] = remark or other dose. Unless noted, calls follow the shape of the dose curve; as a rule, active = well fitted curve in the direction sought with a large enough effect; inconclusive = small, poorly fitted or top-dose-only effect, or another doubt; inactive = no such curve, though single readings can be large; an effect the other way counts as inactive or inconclusive. Potency is read from the fitted curve at half-maximal effect.

SMILES | ALDH1A1 block | LMNA splice mod | HTT aggregate | Luc counter | HTT cytoprotect | HPGD inh
O=C(O)Cc1ccc(NS(=O)(=O)c2ccccc2Br)cc1 | 0% | -1%[46 µM] | -3% | 0% | u | x
Cc1ccc(/C(O)=C2/C(=O)C(=O)OC2c2ccc(Cl)cc2)cc1 (configuration not stated) | u | -3% | 9% | -3% | 16% | -7%
CCCCN(CC)S(=O)(=O)c1ccc(C(=O)Nc2nnc(CSC)o2)cc1 | 6% | u | 10µM* | 5% | -61% | -14%
O=C1NC(=O)C(c2ccccc2[N+](=O)[O-])=C1Nc1ccc(O)c(Cl)c1 | 28µM*! | u | x | 0% | 13µM*! | -14%
O=C(CCC(=O)c1cccs1)Nc1ccccc1F | 2% | -2% | 4% | 11% | -23% | -21%
COCCNC(=O)CN(C)S(=O)(=O)c1ccc2c(c1)OCCO2 | 3% | -12% | -33% | 0% | -10%[10 µM] | -12%
C=CCSc1nnc(NC(=O)c2cccc(S(=O)(=O)N(C)c3ccccc3)c2)s1 | u | u | 10µM* | 4% | -18%[0.074 µM] | u
Cn1cccc1Cc1nnc(SCC(=O)N2CCCc3ccccc32)n1-c1ccc(F)cc1 | u | -6% | u | 7% | 14% | -3%
CC(C)n1cc(/C=C2\NC(=O)N(c3cccc(Cl)c3)C2=O)c2ccccc21 | u | -27% | -3% | -2% | -28% | -19%
O=C(CCN1CCC(c2cccs2)=N1)c1cccs1 | 3.2µM* | u | -17%[9.22 µM] | x | 8%[10 µM] | x
CC1=CC(c2ccccc2)n2nc(N3C(=O)c4ccccc4C3=O)nc2N1 (configuration not stated) | -8% | 6% | -3% | -1% | -20% | -5%
COc1ccc(/C=N/NC(=O)c2ccc(O)cc2O)cc1CSc1ccccn1 | u | -16% | -13% | -3% | 5%[10 µM] | u
Cc1cccc(CSCCNC(=S)Nc2ccccc2)c1 | u | u | -12% | 5% | 4%[0.074 µM] | u
O=C(/C=C/c1ccco1)NC(=S)Nc1ccccn1 | u | -2% | 13% | -5% | -2% | 16µM*
COc1cccc(NC(=O)N2CCN(c3cccc(C)c3C)CC2)c1 | u | u | -3% | 1% | -25%[10 µM] | -16%
O=C(c1ccc(COc2ccccc2Br)cc1)N1CCCCCC1 | -2% | x | 6% | -2% | -12%[10 µM] | x
CCOC(=O)c1nc(Nc2ccccc2)c2ccccc2n1 | -2% | 5% | -6% | 0% | 3% | -16%
O=C(CCNc1ccccc1)c1cccc([N+](=O)[O-])c1 | u | -7% | -3% | x | -6% | x
CCCc1nc(SCC(=O)c2ccc(F)cc2)c2ccccc2n1 | 18µM* | x | 10% | 0% | u | x
CCCOc1ccc(C(=O)CCN2CCN(C(=O)OCC)CC2)cc1 | 0.71µM* | x | -13% | -1% | 3% | x
COc1ccc(N2C(=O)CC(Sc3nc(C)cc(C)c3C#N)C2=O)cc1 (configuration not stated) | u | -6% | 16% | 2% | 11%[10 µM] | -5%
COc1ccc(CCNc2cc(-c3ccccc3)nc3ncnn23)cc1 | 7% | 4% | -22% | -1% | -22% | u
S=C1NC2=C(CCC/C2=C\c2ccccc2)C(c2ccccc2)N1 (configuration not stated) | 0.63µM* | u | 30% | 1% | -4%[10 µM] | 22µM*
COCCSc1nnc(NS(=O)(=O)c2ccc(C)cc2)s1 | -1% | x | -6%[9.22 µM] | 1% | u | x
Cc1cc(C(=O)O)ccc1-n1c(C)cc(/C=C(/C#N)C(=O)Nc2ccccc2)c1C | u | x | -10%[9.22 µM] | x | -17%[10 µM] | x
SMILES | ALDH1A1 block | LMNA splice mod | HTT aggregate | Luc counter | HTT cytoprotect | HPGD inh
CC1CCCC(C)N1C(=O)COc1ccccc1F (configuration not stated) | 6% | 5%[46 µM] | x | 1% | x | x
CC(=O)c1ccccc1NCC(=O)Nc1ccc(C)cc1 | 13µM* | x | 14% | -4% | -10% | x
O=[N+]([O-])c1cccc(CNc2ccc3c(c2)CCC3)c1 | 22µM* | 5% | -9% | -2% | x | -14%
COc1ccc2c(c1)C(=O)/C(=C/C=C/c1ccccc1)CC2 | u | u | -3% | -5% | -49%[10 µM] | -21%
Cc1ccc(-c2nn3c(C)nnc3s2)cc1NC(=O)c1ccc(-c2cccc(Cl)c2)o1 | u | -2% | u | -3% | -35% | 22µM*
Cc1c(C#N)c(NC(=O)CCl)n(Cc2cccs2)c1C | u | u | 20µM* | -5% | -9%[10 µM] | x
O=S(=O)(Nc1nnc(-c2ccccc2)s1)c1ccc(Cl)cc1 | 3% | u | 35µM* | -3% | -24% | -10%
O=C(c1ccc(S(=O)(=O)c2ccccc2Cl)c([N+](=O)[O-])c1)N1CCN(Cc2ccccc2)CC1 | 14µM* | u | 9%[9.22 µM] | -2% | 23%[10 µM] | -12%
Cc1nn(-c2ccc(C(=O)Nc3nnc(C4CC4)s3)cc2)c(C)c1Cl | 9% | -5% | 7% | -2% | 3%[10 µM] | -15%
COc1ccc(-n2nnnc2SCC(=O)c2ccc3c(c2)OCCO3)c(OC)c1 | u | u | 4% | -4% | -22% | -15%
Cc1ccc(-c2nnn(CC(=O)NCCC3=CCCCC3)n2)cc1 | 28µM* | -2% | -11% | 0% | 8%[10 µM] | -13%
c1ccc(-c2ccc(-c3ccccn3)nn2)nc1 | 20µM* | u | u | 10µM* | -125%[0.074 µM] | 25µM*
O=C(/C=C/c1ccc(Br)cc1)c1ccc(NC2=NCCCS2)cc1 | 12% | u | 1% | -11% | x | 8.9µM*
S=C(Nc1ccc2nccnc2c1)N1CCCC1 | -4% | x | -20%[9.22 µM] | -3% | 4%[10 µM] | x
COC(=O)C1=C(C)N(C)C(=O)/C1=C\c1cccs1 | u | -15% | 8% | 1% | -2%[10 µM] | -4%
O=c1[nH]c2[nH]c(=S)[nH]c(=S)c2[nH]1 | u | x | x | -2%[7.66 µM] | -5%[10 µM] | 3.5µM*
C=CCNC(=O)c1ccccc1NC(=O)C1COc2ccccc2O1 (configuration not stated) | 0% | u | 3.5µM* | -2% | -65%[10 µM] | x
Cn1nnnc1SC(C(=O)Nc1cccc(C(F)(F)F)c1)c1ccccc1 (configuration not stated) | u | u | -20% | -2% | 30%[10 µM] | -9%
N[C@@H](CSC(=O)c1ccccc1)C(=O)O | u | x | x | 0%[7.66 µM] | -15%[10 µM] | -3%
